As usually defined, the AC50 is the concentration giving half of the maximal activity seen.

Results on seven compounds are retold here after PubChem BioAssay (EPA / NIEHS).

Test [1] in a line: ATG_CRE_CIS: Attagene CIS-FACTORIAL HepG2 Assay for human cAMP Responsive Element (CRE) binding protein 3 (AID 2282926). The conditions noted are these: HepG2 CRE cis-reporter, Attagene multiplexed mRNA; actives raise or lower the signal. The essentials: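 Induced reporter mRNA from a CRE cis element, measured in HepG2 among many multiplexed units at 24 h. Detection used RT-PCR plus capillary electrophoresis of fluorescent fragments; DMSO served as negative control.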

Test [2] concerns the target CCAAT/enhancer-binding protein beta (Homo sapiens) (UniProt P17676). Kind of test: ATG_C_EBP_CIS: Attagene CIS-FACTORIAL HepG2 Assay for human CCAAT/Enhancer Binding Protein (C/EBP) beta (AID 2282927). To be noted: HepG2 Attagene cis-factorial transcription factor reporter; actives raise or lower the signal. The essentials: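 HepG2 transiently transfected with multiplexed reporter units under cis-regulatory promoters reporting endogenous C/EBPb activity. After 24 h exposure, reporter mRNA assayed by RT-PCR, fluorescent labelling, HpaI digestion and capillary electrophoresis; bidirectional fitting versus DMSO.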

The nature of test [3]: ATG_CMV_CIS: Attagene CIS-FACTORIAL HepG2 Assay for human CMV (Internal Marker) (AID 2282928).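 Further: endpoint acts as a background internal control marker rather than a target.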 To be noted: HepG2 CMV promoter reporter, transcription factor profiling; actives raise or lower the signal. The essentials: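 24 h chemical treatment, HepG2 with transient multi-reporter transfection; RNA → oligo(dT) RT → PCR → 6-FAM extension → HpaI digest → CE fluorescence. Bidirectional fit, DMSO negative control.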

Test [4] is described as follows: ATG_DR4_LXR_CIS: Attagene CIS-FACTORIAL HepG2 Assay for human Liver X Receptor (LXR), DR4 submotif (AID 2282929). To be noted: HepG2 Attagene DR4 cis-reporter, mRNA transcription; actives raise or lower the signal. In short, it runs like this:
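Endogenous factor activity at a DR4 cis-element is read as reporter mRNA in transiently transfected HepG2 cells. Exposure lasts 24 h; transcripts are amplified, fluorescently labelled and sized by capillary electrophoresis, with DMSO as baseline.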

Test [5] addresses Aryl hydrocarbon receptor (Homo sapiens) (UniProt P35869). In words: ATG_Ahr_CIS: Attagene CIS-FACTORIAL HepG2 Assay for human Aryl Hydrocarbon Receptor (Ahr) (AID 2282930). To be noted: HepG2 AhR cis-factorial reporter transcription; actives raise or lower the signal. In short, it runs like this:
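HepG2 cells transiently transfected with cis-element-driven multiplexed reporter units; endogenous AhR activity read as reporter mRNA 24 h after dosing, via RT-PCR, 6-FAM labelling, HpaI digestion and capillary electrophoresis. Bidirectional fit relative to DMSO.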

Test [6] can be described thus: ATG_AP_1_CIS: Attagene CIS-FACTORIAL HepG2 Assay for human Activator Protein 1 (AP-1) (AID 2282931). The conditions noted are these: HepG2 Attagene cis-factorial AP-1 reporter mRNA; actives raise or lower the signal. In short, it runs like this:
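Fluorescence of labelled PCR fragments separated by capillary electrophoresis gives reporter mRNA levels. HepG2 with transfected cis-regulated reporter units, 24 h exposure; DMSO serves as baseline for bidirectional curve fits.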

Test [7] can be described thus: ATG_AP_2_CIS: Attagene CIS-FACTORIAL HepG2 Assay for human Activator Protein 2 (AP-2) (AID 2282932). To be noted: HepG2 AP-2 cis-reporter, Attagene transcription factor profiling; actives raise or lower the signal. The essentials: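 Read-out: fluorescent reporter mRNA via RT-PCR and capillary electrophoresis, 24 h post-dose in transiently transfected HepG2. Endogenous factors drive cis-promoter reporters; gain or loss of signal fitted bidirectionally against DMSO.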

Test [8] is described as follows: ATG_BRE_CIS: Attagene CIS-FACTORIAL HepG2 Assay for human Bone Morphogenetic Protein (BMP) Response Element (BRE) (AID 2282933). To be noted: HepG2 BMP response element reporter, Attagene transcription factor profiling; actives raise or lower the signal. The essentials: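 Gain- or loss-of-signal was derived by bidirectional fitting against DMSO controls. The signal came from reporter mRNA, measured by RT-PCR and capillary electrophoresis, in HepG2 cells transiently carrying multiple reporter units and dosed for 24 h.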

Test [9] concerns the target Retinoic acid receptor alpha (Homo sapiens) (UniProt P10276). In words: ATG_DR5_RAR_CIS: Attagene CIS-FACTORIAL HepG2 Assay for human Retinoic Acid Receptor Alpha (RARE), DR5 submotif (AID 2282934). The conditions noted are these: HepG2 Attagene cis-factorial RARE DR5 reporter, mRNA; actives raise or lower the signal. In short, it runs like this: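 HepG2 cells transiently transfected with multiplexed reporter units; DR5 cis-element drives reporter through endogenous transcription factors. After 24 h dosing, reporter mRNA quantified by RT-PCR, fluorescent labeling, HpaI digestion and capillary electrophoresis; bidirectional fitting versus DMSO.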

Test [10] can be described thus: ATG_E_Box_CIS: Attagene CIS-FACTORIAL HepG2 Assay for human Enhancer Box (E-box) (AID 2282936). To be noted: HepG2 E-box cis-reporter transcription, actives raise or lower the signal. In short, it runs like this:
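Transiently transfected HepG2, endogenous TF-driven reporters, 24 h dosing. Readout: RT-PCR plus capillary electrophoresis of fluorescent reporter fragments. Gain or loss of signal fitted bidirectionally against DMSO baseline.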

Test [11] can be described thus: ATG_M_61_CIS: Attagene CIS-FACTORIAL HepG2 Assay for M61 Transcription Factor (Internal Marker) (AID 2282937). To be noted: HepG2 Attagene CIS-FACTORIAL M61 internal marker reporter; actives raise or lower the signal. The essentials:
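This endpoint serves as an internal background control within a multiplexed HepG2 cis-reporter panel. Cells are exposed for 24 h; reporter mRNA is amplified, fluorescently labelled and sized by capillary electrophoresis, with DMSO as negative control.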

A short description of test [12]: ATG_EGR_CIS: Attagene CIS-FACTORIAL HepG2 Assay for human Early Growth Response 1 (EGR1) (AID 2282938). To be noted: HepG2 Attagene CIS-FACTORIAL EGR reporter mRNA; actives raise or lower the signal. The essentials: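 HepG2, transient MRTU transfection (cis promoters), 24 h compound. RNA → RT (oligo-dT) → PCR → 6-FAM labelling → HpaI cut → CE fluorescence. Bidirectional fit, DMSO baseline.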

The nature of test [13]: ATG_M_19_CIS: Attagene CIS-FACTORIAL HepG2 Assay for M19 Transcription Factor (Internal Marker) (AID 2282939). The conditions noted are these: HepG2 Attagene CIS-FACTORIAL M19 internal marker reporter; actives raise or lower the signal. The essentials:
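Following a 24 h exposure, RNA from transfected HepG2 cells was reverse-transcribed, PCR-amplified with reporter-specific primers, end-labelled with 6-FAM and HpaI-digested before capillary separation. Values represent gain or loss versus DMSO.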

Test [14] is described as follows: ATG_ERE_CIS: Attagene CIS-FACTORIAL HepG2 Assay for Estrogen Response Element (ERE) (AID 2282940). To be noted: HepG2 ERE cis-reporter, Attagene RNA transcript; actives raise or lower the signal. In short, it runs like this: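 HepG2, transient cis-reporter units, 24 h exposure. RNA isolated, oligo(dT) RT, reporter-specific PCR, FAM extension, HpaI cut, CE detection. Gain/loss-of-signal vs DMSO.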

The nature of test [15]: ATG_Ets_CIS: Attagene CIS-FACTORIAL HepG2 Assay for human Erythroblast Transformation Specific (ETS) (AID 2282941). The conditions noted are these: HepG2 ETS cis-reporter transcription, actives raise or lower the signal. In short, it runs like this:
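Cis-regulated reporter mRNA induction in HepG2 (transient transfection), 24 h exposure, RT-PCR plus capillary electrophoresis detection; DMSO serves as negative control and baseline.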

In test [16] the target is Hepatocyte nuclear factor 3-beta (Homo sapiens) (UniProt Q9Y261). Kind of test: ATG_FoxA2_CIS: Attagene CIS-FACTORIAL HepG2 Assay for human Forkhead box A2 (FOXA2) (AID 2282942). The conditions noted are these: HepG2 cis-reporter transcription factor activity, 24 h; actives raise or lower the signal. The essentials: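 Cells: HepG2, transient multiplex reporter transfection. Exposure 24 h. Detection: reporter-specific RT-PCR, fluorescent labelling, restriction digest, capillary electrophoresis. Analysis: bidirectional curve fit, DMSO as negative control.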
Chain of Hepatocyte nuclear factor 3-beta (Homo sapiens) (Q9Y261 whole entry, looked up): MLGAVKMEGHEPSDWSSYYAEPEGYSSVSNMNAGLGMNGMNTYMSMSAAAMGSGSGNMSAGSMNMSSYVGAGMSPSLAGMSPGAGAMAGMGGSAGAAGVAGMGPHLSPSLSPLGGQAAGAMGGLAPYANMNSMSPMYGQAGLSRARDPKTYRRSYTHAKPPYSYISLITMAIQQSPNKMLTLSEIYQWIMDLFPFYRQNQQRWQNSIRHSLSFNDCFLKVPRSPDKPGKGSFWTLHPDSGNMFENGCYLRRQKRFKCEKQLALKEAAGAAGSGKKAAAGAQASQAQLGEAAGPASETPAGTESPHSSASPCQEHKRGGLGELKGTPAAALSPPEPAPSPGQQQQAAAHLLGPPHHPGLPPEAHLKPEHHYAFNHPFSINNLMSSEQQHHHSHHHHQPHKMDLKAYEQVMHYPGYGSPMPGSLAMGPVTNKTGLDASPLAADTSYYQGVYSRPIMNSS

Test [17] can be described thus: ATG_FoxO_CIS: Attagene CIS-FACTORIAL HepG2 Assay for human Forkhead box O (FoxO) (AID 2282943). The conditions noted are these: HepG2 Attagene cis-reporter, FoxO element, mRNA; actives raise or lower the signal. The essentials:
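HepG2 cells transiently transfected with cis-element-driven reporter units report endogenous FoxO activity. After 24 h chemical exposure, reporter mRNA quantified by RT-PCR, fluorescent labeling, HpaI digestion and capillary electrophoresis; bidirectional fit versus DMSO.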

Test [18] is described as follows: ATG_GLI_CIS: Attagene CIS-FACTORIAL HepG2 Assay for human Zinc Finger Protein GLI1 (AID 2282945). To be noted: HepG2, Attagene cis-factorial reporter mRNA, GLI element; actives raise or lower the signal. The essentials: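 Transiently transfected HepG2 cells report endogenous transcription factor activity via cis-element-driven reporter units. After 24 h compound exposure, reporter mRNA was measured by RT-PCR with capillary electrophoresis; bidirectional fitting against DMSO baseline.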

Test [19] concerns the target Transcription factor E2F1 (Homo sapiens) (UniProt Q01094). In words: ATG_E2F_CIS: Attagene CIS-FACTORIAL HepG2 Assay for human E2F Transcription Factor 1 (AID 2282935). The conditions noted are these: HepG2 Attagene cis-reporter, E2F reporter RNA transcripts; actives raise or lower the signal. In short, it runs like this: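 Transient MRTU transfection of HepG2; 24 h compound exposure; RNA → oligo(dT) RT → PCR → FAM label → HpaI cut → CE fluorescence. Gain/loss of signal fit against DMSO.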

A short description of test [20]: ATG_GATA_CIS: Attagene CIS-FACTORIAL HepG2 Assay for human GATA Binding Protein (AID 2282944). The conditions noted are these: HepG2 GATA cis-element reporter, Attagene multiplex mRNA; actives raise or lower the signal. In short, it runs like this:
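DMSO serves as negative control and baseline for bidirectional fitting of reporter mRNA changes. HepG2 cells bearing transiently transfected cis-promoter reporters were exposed 24 h; transcripts detected via RT-PCR and capillary electrophoresis.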

SMILES strings stand for the structures. “And” between values parts separate entries of the source, which are not always exact repeats. Equal values may be shown once. Some structures have more than one record in an assay (separate samples or runs), and their calls can disagree. The source made the active and inactive calls. How the source made its calls: active means hit-call score of the fitted dose curve at least 0.9, where 1 is the maximum; inactive means score below 0.9.

Chain of Transcription factor E2F1 (Homo sapiens) (Q01094 whole entry, looked up): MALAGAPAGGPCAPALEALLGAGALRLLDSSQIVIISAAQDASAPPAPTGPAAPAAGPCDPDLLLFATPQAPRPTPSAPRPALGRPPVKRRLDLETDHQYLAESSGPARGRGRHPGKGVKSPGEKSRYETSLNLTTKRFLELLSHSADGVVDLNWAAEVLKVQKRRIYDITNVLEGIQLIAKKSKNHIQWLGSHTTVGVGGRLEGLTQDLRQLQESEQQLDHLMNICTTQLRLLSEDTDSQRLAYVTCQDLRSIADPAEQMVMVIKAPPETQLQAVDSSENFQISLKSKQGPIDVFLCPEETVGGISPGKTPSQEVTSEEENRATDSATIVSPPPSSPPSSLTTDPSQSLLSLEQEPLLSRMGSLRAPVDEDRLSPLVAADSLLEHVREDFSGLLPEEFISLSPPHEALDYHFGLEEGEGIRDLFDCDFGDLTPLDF
Chain of Retinoic acid receptor alpha (Homo sapiens) (P10276 whole entry, looked up): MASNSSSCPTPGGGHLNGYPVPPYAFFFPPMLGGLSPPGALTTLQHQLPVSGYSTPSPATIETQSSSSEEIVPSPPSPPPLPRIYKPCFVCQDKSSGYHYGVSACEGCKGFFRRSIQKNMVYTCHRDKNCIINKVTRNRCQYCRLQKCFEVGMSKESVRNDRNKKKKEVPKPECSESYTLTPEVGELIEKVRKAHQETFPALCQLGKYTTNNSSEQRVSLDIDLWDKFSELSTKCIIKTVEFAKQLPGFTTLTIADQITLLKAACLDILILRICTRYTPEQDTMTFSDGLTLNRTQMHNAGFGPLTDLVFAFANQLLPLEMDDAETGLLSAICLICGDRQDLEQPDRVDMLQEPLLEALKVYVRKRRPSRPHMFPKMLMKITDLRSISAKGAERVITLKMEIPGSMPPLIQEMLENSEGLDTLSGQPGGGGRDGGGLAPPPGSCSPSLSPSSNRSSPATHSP
Chain of CCAAT/enhancer-binding protein beta (Homo sapiens) (P17676 whole entry, looked up): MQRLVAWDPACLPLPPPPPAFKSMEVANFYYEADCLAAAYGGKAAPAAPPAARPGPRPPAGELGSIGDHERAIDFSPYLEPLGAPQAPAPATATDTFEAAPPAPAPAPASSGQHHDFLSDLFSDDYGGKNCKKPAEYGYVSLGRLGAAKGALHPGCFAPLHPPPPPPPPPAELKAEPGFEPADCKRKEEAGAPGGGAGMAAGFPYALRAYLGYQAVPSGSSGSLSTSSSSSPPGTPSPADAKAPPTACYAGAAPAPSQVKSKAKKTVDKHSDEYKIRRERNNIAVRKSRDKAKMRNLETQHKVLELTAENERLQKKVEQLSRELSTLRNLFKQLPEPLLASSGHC
Chain of Aryl hydrocarbon receptor (Homo sapiens) (P35869 whole entry, looked up): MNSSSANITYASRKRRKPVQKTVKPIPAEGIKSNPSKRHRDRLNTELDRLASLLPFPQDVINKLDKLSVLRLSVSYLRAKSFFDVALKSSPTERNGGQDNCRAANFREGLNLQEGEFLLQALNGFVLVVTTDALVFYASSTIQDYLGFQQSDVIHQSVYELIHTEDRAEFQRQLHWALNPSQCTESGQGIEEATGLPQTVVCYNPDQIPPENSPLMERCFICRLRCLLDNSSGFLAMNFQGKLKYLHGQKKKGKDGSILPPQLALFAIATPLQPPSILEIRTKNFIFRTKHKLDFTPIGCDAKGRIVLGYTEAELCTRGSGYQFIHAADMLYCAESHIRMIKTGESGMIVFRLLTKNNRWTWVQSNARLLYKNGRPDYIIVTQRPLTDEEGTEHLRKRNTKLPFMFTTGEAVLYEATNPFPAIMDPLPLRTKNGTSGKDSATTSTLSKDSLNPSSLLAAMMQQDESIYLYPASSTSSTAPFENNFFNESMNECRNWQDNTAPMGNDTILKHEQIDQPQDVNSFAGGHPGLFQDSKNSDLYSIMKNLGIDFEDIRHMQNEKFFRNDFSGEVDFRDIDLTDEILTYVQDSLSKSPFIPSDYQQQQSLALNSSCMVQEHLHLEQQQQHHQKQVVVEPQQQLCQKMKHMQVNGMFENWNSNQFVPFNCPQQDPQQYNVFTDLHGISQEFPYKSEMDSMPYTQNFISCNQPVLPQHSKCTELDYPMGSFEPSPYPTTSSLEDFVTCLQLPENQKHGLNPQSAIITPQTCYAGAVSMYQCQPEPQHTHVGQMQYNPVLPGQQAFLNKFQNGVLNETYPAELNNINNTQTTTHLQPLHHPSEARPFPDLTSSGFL

For `Nc1ccn([C@@H]2O[C@H](CO)[C@@H](O)[C@@H]2O)c(=O)n1`, the call in test [1], in test [2], in test [3], in test [4], in test [5] and in test [6] was inactive. Besides, the compound was called inactive in test [7], in test [8], in test [9], in [10], in test [11] and in test [12]. The outcome in test [13], in test [15], in [16], in test [17] and in [18] was inactive. For the same compound, the AC50 in [14] was 6.66 µM (active).

In the case of `NCC(F)(F)C(F)(F)C(F)(F)C(F)(F)F`, the compound was classed as inactive in test [1], in [2], in [3], in test [4], in test [5] and in test [6]. Moreover, the call in [7], in test [8], in test [9], in [19], in test [10] and in test [11] was inactive. Further, the result in [12], in test [13], in test [14], in [15], in test [16] and in test [17] was inactive. The compound was classed as inactive in [18].

`NC(=O)NN=Cc1ccc([N+](=O)[O-])o1`: the compound was classed as inactive in test [1], in [2], in test [4], in test [5], in test [7] and in [8]. Besides, the outcome in test [11], in test [12], in test [13], in [14], in test [15] and in [16] was inactive. For the same compound, the call in [17] and in test [18] was inactive. Besides, the AC50 is 17.2 µM (active) in test [3], 64.4 µM (active) in test [6] and 113 µM (active) in test [10].

For `COCc1nnc(-c2ccc[n+]([O-])c2)n1-c1c(Cl)c(Cl)cc2[nH]c(=O)c(=O)[nH]c12`, the outcome in [1], in test [2], in [3], in [4], in [5] and in [6] was inactive. For the same compound, the result in test [7], in test [9], in [10], in test [11], in test [12] and in test [13] was inactive. The result in test [14], in test [15], in test [16], in [17] and in [18] was inactive.

As to `O=C(O)[C@H](O)[C@@H](O)C(=O)O`, the compound was classed as inactive in test [1], in test [2], in [3], in test [4], in test [5] and in test [6]. Also, the compound was called inactive in test [7], in [8], in test [10], in test [11], in test [12] and in test [13]. Further, the compound was classed as inactive in test [14], in test [15], in test [16], in test [17], in test [20] and in test [18].

In the case of `c1ccc2c(c1)-c1cccc3c1c-2cc1ccccc13`, the result in test [1], in test [2], in [3], in [4], in test [6] and in test [7] was inactive. The compound was called inactive in test [9], in [10], in test [11], in test [12], in test [13] and in test [14]. For the same compound, the compound was called inactive in [15], in [16], in test [17] and in test [18]. The AC50 was 57 nM (active) and 28.1 µM (active) in test [5]; 0.929 µM (active) in [14].

As to `OCCC(F)(F)C(F)(F)C(F)(F)C(F)(F)F`, the call in [1], in [2], in test [3], in test [4], in [5] and in [6] was inactive. The compound was classed as inactive in [7], in test [9], in [19], in test [10], in test [11] and in test [12]. Moreover, the outcome in test [13], in test [14], in [15], in test [16], in test [17] and in test [20] was inactive. In [18], the result was inactive.
